Laboratory results reported in PubChem BioAssay.
Values joined by “and” are separate entries in the source; they are usually repeats but may differ in a detail not shown here. Identical values can stand only once. Active and inactive are the calls of the source.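 Rule for the calls, unless noted: active = thallium flux through the channel raised or lowered by more than 3 SD from vehicle-only wells, actives on both sides; inactive = the rest.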

Assays:
[1] = liver-stage malaria parasite growth inhibition, primary screen, cell-based, HepG2, luciferase luminescence, HepG2 viability (AID 624349; in the data active = parasite load remaining mostly below about 12%, no sharp cut-off; inactive = mostly above about 10%;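 note: 100% = mean of DMSO negative control wells on the same plate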); conditions: P. berghei liver stage in HepG2, luciferase luminescence, concentration not given here; parasite load remaining: stronger effect = lower value; viability: measured here: HepG2 viability without parasites
[2] = Cy5 fluorescence interference with SSB-bound oligo, artefact control for HCV NS3 helicase inhibitor project, biochemical, NIH Clinical Collection, E. coli SSB (AID 743268; call rule not given here)
[3] = tested on: Hepatitis C virus NS3 helicase; test: HCV NS3 helicase inhibitors, primary screen, biochemical, fluorescence polarization, NIH Clinical Collection (AID 743270; call rule not given here); conditions: NS3 helicase binding to Cy5-dT15 DNA, stronger effect = higher value, concentration not given here
[4] = target: Single-stranded DNA-binding protein (Escherichia coli (strain K12)) (UniProt P0AGE0); test: E. coli SSB displacement from DNA, counter-screen for HCV NS3 helicase inhibitor project, biochemical, fluorescence polarization, NIH Clinical Collection (AID 743271; in the data active = inhibition above about 28%); conditions: stronger effect = higher value, concentration not given here
[5] = fluorescence interference in NS3h assay format, artefact control for HCV NS3 helicase inhibitor project, biochemical, NIH Clinical Collection (AID 743272; call rule not given here;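 note: HCV NS3 helicase with a Cy5 labelled single stranded DNA probe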); conditions: fluorescence interference counterscreen, stronger effect = lower value
[6] = modulation of C. elegans fzo-1 (AID 1259413; call rule not given here;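 note: fzo-1 mutant C. elegans worms in liquid wells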); conditions: C. elegans fzo-1 modulator screen, mean read-out; stronger effect = higher value
[7] = sensitizers of A549 cells to miR-34 induction, primary screen, imaging, A549 dox-inducible miR-34, nuclei and caspase counts (AID 1347080;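 active = compounds whose cell count with miR-34 switched on is under 0.7 times the count with it off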); conditions: A549 miR-34 inducible, Hoechst nuclei count, 48 h
F380Y = test: modulators of BK channel variants, profiling panel, selectivity assay, cell-based, U2OS BacMam, thallium flux, beta subunits (AID 1259406); conditions: at 30 µM;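 note: initial slope of Thallos dye fluorescence rise after thallium is added; log ratio against the mean of 0.3% DMSO vehicle wells on the same plate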
F380Y/beta1 = test: as above; conditions: at 30 µM
F380Y/beta2Delta = test: as above; conditions: at 30 µM
F380Y/beta4 = test: as above; conditions: at 30 µM
[8] = target: Calcium-activated potassium channel subunit alpha-1 (Homo sapiens) + Leucine-rich repeat-containing protein 26 (Homo sapiens) (UniProt Q12791+Q2I0M4); test: as above; conditions: F380Y/Slo1WT/gamma1, at 30 µM
R275C = test: as above; conditions: at 30 µM
R275C/beta1 = test: as above; conditions: at 30 µM
R275C/beta2Delta = test: as above; conditions: at 30 µM
R275C/beta4 = test: as above; conditions: at 30 µM
R275C/Slo1WT/beta2 = test: as above; conditions: at 30 µM
[9] = survival rescue of mitochondrial mutant cells in low glucose, primary screen, MELAS cybrids, Rieske KO mouse fibroblasts, CellTiter-Glo (AID 1508586;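 active = mean z-score across replicates of 1.96 or higher in either the MELAS or the Rieske mutant cell line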;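 note: z relative to plate mean and SD of compound and empty wells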)
[10] = stronger effect = lower value, cell number ratio, induced over uninduced
[11] = measured here: relative caspase fold change +Dox/-Dox
[12] = measured here: total cells with miR-34 induction, stronger effect = lower value
[13] = measured here: total cells without miR-34 induction
[14] = MELAS cybrid survival, CellTiter-Glo 48 h, stronger effect = higher value
[15] = Rieske KO mouse fibroblast survival, CellTiter-Glo 72 h

Sequence of Calcium-activated potassium channel subunit alpha-1 (Homo sapiens) + Leucine-rich repeat-containing protein 26 (Homo sapiens) (Q2I0M4 whole entry, looked up, one chain of several): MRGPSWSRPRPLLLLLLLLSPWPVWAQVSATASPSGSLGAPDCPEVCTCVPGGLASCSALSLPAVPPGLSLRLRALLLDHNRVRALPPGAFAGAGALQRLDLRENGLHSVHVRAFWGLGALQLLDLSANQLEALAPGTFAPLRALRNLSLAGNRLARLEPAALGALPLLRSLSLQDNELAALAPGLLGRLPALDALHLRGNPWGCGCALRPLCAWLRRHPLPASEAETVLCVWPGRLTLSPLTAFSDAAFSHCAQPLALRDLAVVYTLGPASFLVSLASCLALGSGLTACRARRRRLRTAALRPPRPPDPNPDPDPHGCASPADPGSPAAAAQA

CC(=O)OCC(=O)C12OC3(CCCC3)OC1CC1C3CCC4=CC(=O)C=CC4(C)C3(F)C(O)CC12C (stereo not drawn)
95.1%: viability [1]
active: log fold change Tl+ flux (F380Y) 0.16
5910: cell count [7, 12]
1.12: fold change [7, 11]
inactive: parasite load remaining [1] 72.8% | fluorescence ratio [2] 1.06 | inhibition [3] -5% | inhibition [4] 0.29% | fluorescence ratio [5] 0.98 | mean signal [6] 242 | fold change [7, 10] 0.97 | log fold change Tl+ flux (F380Y/beta1) -0.0293 | log fold change Tl+ flux (F380Y/beta2Delta) 0.0485 | log fold change Tl+ flux (F380Y/beta4) -0.0119 | log fold change Tl+ flux [8] 0.0537 | log fold change Tl+ flux (R275C) -0.00403 | log fold change Tl+ flux (R275C/beta1) 0.0957 | log fold change Tl+ flux (R275C/beta2Delta) 0.0763 | log fold change Tl+ flux (R275C/beta4) 0.0347 | log fold change Tl+ flux (R275C/Slo1WT/beta2) 0.084
6100: cell count [7, 13]

COc1ccnc(CS(=O)c2nc3cc(OC(F)F)ccc3[nH]2)c1OC (stereo not drawn)
0.907: z-score [9, 15]
inactive: parasite load remaining [1] 94.6% | fluorescence ratio [2] 1.07 | inhibition [3] -2.77% | inhibition [4] 1.44% | fluorescence ratio [5] 1.05 | mean signal [6] 243 | fold change [7, 10] 0.937 | z-score [9, 14] 1.33 | log fold change Tl+ flux (F380Y) -0.000729 | log fold change Tl+ flux (F380Y/beta1) -0.0068 | log fold change Tl+ flux (F380Y/beta2Delta) 0.0285 | log fold change Tl+ flux (F380Y/beta4) -0.0379 | log fold change Tl+ flux [8] 0.0336 | log fold change Tl+ flux (R275C) -0.0182 | log fold change Tl+ flux (R275C/beta1) 0.0487 | log fold change Tl+ flux (R275C/beta2Delta) 0.0404 | log fold change Tl+ flux (R275C/beta4) -0.00392 | log fold change Tl+ flux (R275C/Slo1WT/beta2) -0.00592
1.32: fold change [7, 11]
9680: cell count [7, 13]
75.5%: viability [1]
9070: cell count [7, 12]

C=CCc1ccc(O)c(-c2ccc(O)c(CC=C)c2)c1
1.37 and 0.714: fold change [7, 11]
active: log fold change Tl+ flux (F380Y) 0.306 | log fold change Tl+ flux (F380Y/beta1) 0.643 | log fold change Tl+ flux (F380Y/beta2Delta) 0.34 | log fold change Tl+ flux (F380Y/beta4) 0.501 | log fold change Tl+ flux [8] 0.418 | log fold change Tl+ flux (R275C/beta1) 0.387 | log fold change Tl+ flux (R275C/beta2Delta) 0.524 | log fold change Tl+ flux (R275C/beta4) 0.697 | log fold change Tl+ flux (R275C/Slo1WT/beta2) 0.149
inactive: parasite load remaining [1] 18.8% | fluorescence ratio [2] 0.94 | inhibition [3] 5.94% | inhibition [4] 5.29% | fluorescence ratio [5] 0.94 | mean signal [6] 216 | fold change [7, 10] 0.989 and 0.916 | z-score [9, 14] -0.24 | log fold change Tl+ flux (R275C) 0.0538
0.74: z-score [9, 15]
8280 and 10100: cell count [7, 13]
8192 and 9270: cell count [7, 12]
70.3%: viability [1]

CC1c2cccc(O)c2C(O)=C2C(=O)C3(O)C(O)=C(C(N)=O)C(=O)C(N(C)C)C3C(O)C21 (stereo not drawn)
2010: cell count [7, 13]
inactive: parasite load remaining [1] 45.4% | fluorescence ratio [2] 1.05 | inhibition [3] -13.2% | inhibition [4] -2.76% | fluorescence ratio [5] 1 | mean signal [6] 241 | fold change [7, 10] 1.04 | log fold change Tl+ flux (F380Y) 0.0135 | log fold change Tl+ flux (F380Y/beta2Delta) -0.0466 | log fold change Tl+ flux (F380Y/beta4) -0.028 | log fold change Tl+ flux [8] -0.0167 | log fold change Tl+ flux (R275C) -0.0534 | log fold change Tl+ flux (R275C/beta1) -0.0443 | log fold change Tl+ flux (R275C/beta2Delta) -0.0148 | log fold change Tl+ flux (R275C/beta4) -0.108 | log fold change Tl+ flux (R275C/Slo1WT/beta2) -0.0846
active: log fold change Tl+ flux (F380Y/beta1) -0.12
2090: cell count [7, 12]
132%: viability [1]
1.1: fold change [7, 11]
